Compound activity (PubChem BioAssay)
G9a inh = G9a (human) methyltransferase inhibition; G9a H3K9 monomethylation, AlphaScreen, 2 h; AID 504332; Potency, µM (top dose mostly 102 µM), without a hit: at the highest dose activity, negative = inhibition, most hits filed as inhibitors; 8.8% of 350,000 active; Q96KQ7; note: % is set by controls: 0 for no effect and ±100 for the full control effect; nearly all actives have a fitted effect of over 75% in size
Target sequence (Q96KQ7 913-1193 limits assumed): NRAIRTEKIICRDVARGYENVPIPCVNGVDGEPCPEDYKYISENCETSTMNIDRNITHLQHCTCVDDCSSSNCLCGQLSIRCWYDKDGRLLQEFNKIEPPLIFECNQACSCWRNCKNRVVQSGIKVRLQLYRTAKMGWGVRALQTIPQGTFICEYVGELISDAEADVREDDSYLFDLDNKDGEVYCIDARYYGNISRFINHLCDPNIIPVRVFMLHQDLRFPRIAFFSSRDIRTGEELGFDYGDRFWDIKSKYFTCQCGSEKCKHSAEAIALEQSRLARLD
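AlphaScreen detection with an anti-monomethyl H3K9 antibody quantified product after a 2 h room-temperature reaction containing 500 nM biotinylated H3K9 peptide, 20 µM SAM and 20 nM enzyme, which had been preincubated 15 min with compound.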
BAZ2B inh = inhibitors of human BAZ2B bromodomain. 4.4% of 360,000 active. Potency, µM (highest dose often 114 µM), for the others: top-dose activity change, negative = inhibition, hits mostly inhibitors. AlphaScreen BAZ2B-H3K14Ac peptide displacement. AID 504333; note: % is set by controls: 0 for no effect and ±100 for the full control effect; nearly all actives have a fitted effect of over 60% in size
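Compounds, titrated to a top concentration of 110 uM, were incubated 30 min at room temperature with preformed BAZ2B/acetyl-K14 H3 peptide complex (50 nM each). Proximity signal was measured by AlphaScreen after 20 min with beads.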
L3MBTL1 block = blocks human L3MBTL1; Potency, µM (top dose mostly 57.1 µM), without a hit: at the highest dose activity, negative = inhibition, hits mostly inhibitors; AID 485360; 0.66% of 230,000 active; AlphaScreen L3MBTL1–H3K9me1 peptide binding; Q9Y468; note: % is set by controls: 0 for no effect and ±100 for the full control effect; nearly all actives have a fitted effect of over 60% in size
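Read-out is AlphaScreen signal from streptavidin donor and nickel chelate acceptor beads (10 ug/mL final each) bridging L3MBTL1 (50 nM) and biotinylated K9-monomethylated H3(1-15) peptide (75 nM), after 30 min compound exposure at room temperature.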
HP1b binding inh = inhibitors of HP1-beta chromodomain binding to methylated histone tails; 0.56% of 390,000 active; Potency, µM (doses to about 114 µM), for inactives: at the top dose activity change, negative = inhibition, usual class: inhibitors; AlphaScreen HP1-beta / biotin-H3K9me3 peptide binding; note: nearly all actives have a fitted effect of over 70% in size
Target sequence (P83916 whole entry, looked up): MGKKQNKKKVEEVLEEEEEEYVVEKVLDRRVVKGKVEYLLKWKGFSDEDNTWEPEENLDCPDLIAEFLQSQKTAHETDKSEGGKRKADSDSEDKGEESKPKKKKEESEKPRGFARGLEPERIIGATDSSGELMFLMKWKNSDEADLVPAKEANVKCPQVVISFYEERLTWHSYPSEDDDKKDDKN
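HP1-beta protein (50 nM final) preincubated 30 min at room temperature with biotinylated H3(1-18)K9me3 peptide (50 nM) in PBS pH 7.4, 0.01% Tween-20, then compound added for 30 min. AlphaScreen streptavidin donor/nickel chelate acceptor beads (10 ug/mL final), 30 min dark, luminescence read.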
JMJD2A Tudor inh = JMJD2A Tudor domain (human) inhibition | O75164 | AlphaScreen JMJD2A-Tudor / H3K4me3 peptide binding | Potency, µM (series often up to 114 µM), for inactives: at the top dose activity change, negative = inhibition, most hits filed as inhibitors | 4.4% of 390,000 active; note: % is set by controls: 0 for no effect and ±100 for the full control effect; nearly all actives have a fitted effect of over 50% in size
Sfp inh = Sfp phosphopantetheinyl transferase inhibition. Q9F4F7. Biochemical Sfp PPTase activity, qHTS. Potency, µM, for the others: largest response in the series, negative = inhibition, usual class: inhibitors. 3.5% of 310,000 active;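 note: the enzyme is Sfp with the accession as filed and its product quenches rhodamine fluorescence; 0% = enzyme reaction without inhibitor and -100% = no enzyme wells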
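Fluorescence-quenching assay with 15 nM Sfp, 5 uM rhodamine-CoA and 12.5 uM BHQ-2-labelled ybbR peptide in pH 7.6 Hepes/MgCl2 buffer. Enzyme was pre-incubated with compound for 15 min at room temperature. Rate was taken from the 30-min fluorescence change (525/598 nm).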
The depositor's hits bear a star; ? = inconclusive; nt = no result given; [ ] = another dose, or the depositor's remark. Hits are enriched below; roughly 12% of the tested compounds scored in any of these assays. Calls come from the whole dose curve; as a rule, active = well fitted curve in the direction sought with a large enough effect; inconclusive = small, poorly fitted or top-dose-only effect, or another doubt; inactive = no such curve, though single readings can be large; an effect the other way counts as inactive or inconclusive. Potency is the fitted concentration of half-maximal effect.

SMILES	G9a inh	BAZ2B inh	L3MBTL1 block	HP1b binding inh	JMJD2A Tudor inh	Sfp inh
C=CCN1CCN(C(c2ccc(Cl)cc2)c2nnnn2CCc2ccc(OC)c(OC)c2)CC1 (configuration not stated)	-38%[59 µM]	-6%	-2%	73%	1%	4%
CCCCN(C)CCCNC(=O)c1ccc(N2CCCC2=O)cc1	31%[0.501 µM]	-2%	-1%	30%	15%	23%
O=C(O)c1ccc(-c2ccc(Cl)cc2Cl)o1	2%	-26%	nt	3%	-28%	14%
CCn1c(SCC(=O)NC2CC2)nnc1-c1ccc(C)cc1	-5%	1%	nt	16%	-6%	7%
CCOC(=O)N1CCN(C(=O)c2ccc3c(=O)n(-c4ccc(F)cc4)c(=S)[nH]c3c2)CC1	?	-2%	nt	nt	79µM*	11%
c1ccc(-c2cn(C[C@H]3CC[C@@H]([C@@H]4CC[C@H](Cn5cc(-c6ccccn6)nn5)O4)O3)nn2)nc1	?	0.71µM*	2.5µM*	33%	3.2µM*	-10%
NC(=O)[C@@H]1CCCN1C(=O)C(Cc1cnc[nH]1)NC(=O)C1CCC(=O)N1 (some centres not stated)	nt	nt	nt	nt	nt	4%
CO[C@H]1/C=C/O[C@@]2(C)Oc3c(C)c(O)c4c(O)c(c(/C=N/N5CCN(C)CC5)c(O)c4c3C2=O)NC(=O)/C(C)=C\C=C\[C@H](C)[C@H](O)[C@@H](C)[C@@H](O)[C@@H](C)[C@H](OC(C)=O)[C@@H]1C	20µM*	nt	nt	nt	nt	-24%
Cc1ccc(/C=C/C(=O)OCC(=O)NC(C)C)o1	45µM*	0%	nt	6%	-9%	-47%
COc1ccccc1NNC(=O)c1cccnc1Oc1ccccc1	7.1µM*	4%	-12%	12%	-15%	?
COc1cc(OC)c(OC)cc1CN1CCN(Cc2ccc(SC)cc2)CC1	3.2µM*	40µM*	-6%	?	20µM*	?
CCCc1nc(SCc2cccnc2)c2c(=O)n(C)c(=O)n(C)c2n1	-43%[59 µM]	0%	-13%	33%	-8%	-22%
CN(C)c1ccc(P(=O)(COc2ccc([N+](=O)[O-])cc2)c2ccc(N(C)C)cc2)cc1	nt	25µM*	-41%	?	22µM*	0%
CCOC(=O)c1c(NC(C)=O)sc2c1CCCNC2=O	-33%	?	-8%	11%	-13%	14%
O=C(O)CCCCCN1C(=O)/C(=C\c2cn(-c3ccccc3)nc2-c2cccs2)SC1=S	16µM*	13µM*	?	-22%	40µM*	?
O=C(O)c1csc(N/N=C/c2ccc(Br)cc2)n1	35µM*	79µM*	-18%	30%	-20%	3%
CC1CCCCC1NC(=O)CNC(=O)c1ccco1 (configuration not stated)	7%[59 µM]	-2%	0%	7%	-19%	nt
COc1ccc(CNC(=O)CSc2ncn[nH]2)cc1	2.8µM*	-4%	nt	38%	-22%	7%
CC1OC(OC2C(Oc3c(-c4ccc(O)cc4)oc4cc(O)cc(O)c4c3=O)OC(COC3O[C@@H](C)[C@H](O)[C@@H](O)C3O)C(O)C2O)C(O)C(O)C1O (some centres not stated)	4%[12.7 µM]	8%	6%	27%	-11%	nt
O=C(NN1C(=O)/C(=C\c2ccc(O)c([N+](=O)[O-])c2)SC1=S)c1ccccc1Cl	4µM*	40µM*	0%	-32%	56µM*	-4%
Cc1ccc(-n2c3nc(=O)n(C)c(=O)c-3cc3ccccc32)c(C)c1	1%[59 µM]	nt	nt	25%	-21%	nt
COc1ccc(S(=O)(=O)N(C)C)cc1NC(=O)CCNC(=O)c1ccco1	15%	4%	nt	6%	-4%	6%
CN1CCS/C1=C\C=C1/SC(=S)N(CC(=O)O)C1=O	40µM*	?	-11%	18%	-29%	-1%
COc1ccc2[nH]c(=O)c(CN(Cc3cccs3)C(=S)Nc3cccc(C)c3)cc2c1	-6%[59 µM]	-1%	1%	14%	-22%	-10%
CCOC(=O)c1ccc2nc(C)c3c(c2c1)OC(C)C3 (configuration not stated)	-47%[59 µM]	7%	5%	31%	-3%	3%
SMILES	G9a inh	BAZ2B inh	L3MBTL1 block	HP1b binding inh	JMJD2A Tudor inh	Sfp inh
CCOc1ccc(/C=C/C(=O)Nc2sc3c(c2C(=O)OC)CCCC3)cc1	-29%[59 µM]	12%	nt	45%	3%	nt
Cc1ccccc1N1CCN(Cc2ccc(Br)o2)CC1	10µM*	56µM*	10%	?	1µM*	-21%
Cc1ccc(Sc2ccc([N+](=O)[O-])cc2[N+](=O)[O-])nc1	-23%[59 µM]	45µM*	-15%	-14%	?	-3%
N#CCCn1c(=S)[nH]c2ccccc21	7.1µM*	-3%	nt	-20%	-6%[57.1 µM]	-27%
CCOc1ccc(NC(=O)C(C)C(Cc2ccc(C)cc2)C(=O)O)cc1 (configuration not stated)	-7%	-2%	nt	24%	-11%	7%
Cc1cc(N)nc(=O)n1C1CC(O)C(CO)O1 (configuration not stated)	nt	nt	nt	22%	-5%	nt
CCCc1nnc(SCC(=O)NC2CC2)n1C	20%	4%	nt	-6%	-17%	11%
O=c1[nH]c(Nc2ccc(F)cc2)cc2ccccc12	11µM*	-10%	nt	10%	-14%	-27%
O=Cc1ccc2cccnc2n1	40µM*	-8%	nt	44%	?	16µM*
CC1CCCCN1C(=O)COC(=O)c1ccc2c(c1)C(=O)N(Cc1ccco1)C2=O (configuration not stated)	8%[12.7 µM]	-32%	-8%	4%	-14%	nt
COc1ccccc1NC(=O)CN1CCN(c2ccccc2OC)CC1	-32%	-17%	-11%	34%	-20%	11%
CCCCOC(=O)Nc1ccc(N2CCCCC2)cc1	7.9µM*	?	-25%	?	28µM*	-26%
CCN1C(=O)/C(=C\c2cccs2)C(C(=O)OC)=C1C	45µM*	50µM*	nt	?	56µM*	-1%
Cc1ccc(Cn2cc(S(=O)(=O)c3ccc(C(C)C)cc3)c(=O)c3cc4c(cc32)OCO4)cc1	45µM*	-1%	-3%	9%	-31%	?
COc1ccc(C(=O)OCC(=O)c2ccc(C3CCCCC3)cc2)cc1	10%[59 µM]	19%	9%	51%	27%	-4%
COC(=O)c1ccc(-n2cc(-c3ccc(OC)cc3)[nH]c2=S)cc1	1.1µM*	-10%	1%	13%	-16%	-23%
CCC(CC)C(=O)N1CCN(Cc2nc3ccccc3c(=O)[nH]2)CC1	nt	1%	48%	2%	-6%	2%
